Seven compounds from PubChem BioAssay AID504905 (The Scripps Research Institute Molecular Screening Center, 2011) can be followed below.

Some of the results follow. A number with no mark means an inactive call. Activity calls are given as the source filed them. No stated cut-off is given here; in the data, active means activation above about 17%; inactive means the rest.

Chain of 5-hydroxytryptamine receptor 5A (Homo sapiens) (P47898 whole entry, looked up): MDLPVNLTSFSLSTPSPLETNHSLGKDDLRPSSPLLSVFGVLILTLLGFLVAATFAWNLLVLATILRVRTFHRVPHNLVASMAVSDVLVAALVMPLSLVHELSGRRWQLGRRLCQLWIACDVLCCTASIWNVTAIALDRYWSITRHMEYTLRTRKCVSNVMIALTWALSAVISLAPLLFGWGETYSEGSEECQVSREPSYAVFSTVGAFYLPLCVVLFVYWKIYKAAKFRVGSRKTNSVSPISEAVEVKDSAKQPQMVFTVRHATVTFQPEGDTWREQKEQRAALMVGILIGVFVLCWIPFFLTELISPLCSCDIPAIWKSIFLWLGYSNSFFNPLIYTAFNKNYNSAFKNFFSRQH

The assay has as its target 5-hydroxytryptamine receptor 5A (Homo sapiens) (UniProt P47898). In words: activation of human 5-HT5A receptor – cell-based, luminescence, counter-screen for OPRM1-OPRD1 heterodimer agonist project (AID 504905).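 Further: 0% = vehicle-treated cells and 100% = reference agonist response.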 The note with it: HTR5A agonist counterscreen, at 9.3 µM, active compounds read high.
For `CN(C)C(CNC(=O)Cc1ccc([N+](=O)[O-])cc1)c1ccccc1` (configuration not stated), the activation was 1.22%.

Regarding `CCOC(=O)c1c(C)[nH]c2c1-c1ccccc1C(=O)C2=O`, the activation was 9.05%.

For `Cc1ccc(OCC(=O)Nc2ccc(NC(=O)c3cccs3)cc2)c(C)c1`, the activation is 8.16%.

As for `CN(C)C(CNC(=O)c1cc2ccccc2o1)c1ccccc1` (configuration not stated), the activation is 46.9% (active).

Regarding `COc1ccc(C2Nc3ccccc3C(=O)N2c2ccc(F)cc2)cc1Cn1nnc2ccccc21` (configuration not stated), the activation is 2.9%.

On to `CCC(C(=O)OCC(=O)Nc1ccc(C(=O)Nc2ccc(OC)cc2)cc1)c1ccccc1` (configuration not stated), for which the activation was 5.87%.

In the case of `Cc1ccc(O)c(NC(=S)NC(=O)COc2ccc(Br)cc2)c1`, the activation is 0.97%.
